# Compound activity (PubChem)
# Hits are enriched below; roughly 0.44% of the tested compounds scored in any of these assays.
# EPAC1 antag: blocks human EPAC1 exchange factor. EPAC1 GEF assay, Rap1b-BODIPY-GDP exchange fluorescence. Potency, µM (titrated, usually from 115 µM), for inactives: at the highest dose activity change, negative = inhibition, actives largely listed as inhibitors. actives 0.14% (n = 360,000);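 note: plate controls were vehicle for no effect and positive control for full effect; nearly all actives have a fitted effect of over 50% in size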
# USP1 inh: inhibitors of human USP1/UAF1 deubiquitinase | O94782 | recombinant USP1/UAF1, Ub-Rhodamine cleavage fluorescence | Potency, µM (highest dose often 57.1 µM), without a hit: at the top dose activity change, negative = inhibition, actives largely listed as inhibitors | actives 0.23% (n = 390,000) | AID 743255; note: % is set by controls: 0 for no effect and ±100 for the full control effect; nearly all actives have a fitted effect of over 60% in size
#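 1 nM enzyme complex + cpd, 15 min RT; start with Ub-Rho 150nM final; kinetic fluorescence ex 480/em 540, 6 reads q60 s. Buffer 50mM HEPES pH 7.8, 0.5mM EDTA, 0.1 mg/ml BSA, 1mM TCEP, 0.01% Tween-20.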
# EPAC1 agonist: activates human EPAC1 exchange factor; EPAC1 agonist qHTS, biochemical assay; response scale: 100% = response to 6.5 mM cAMP; O95398; actives 0.073% (n = 360,000); Potency, µM (titrated, usually from 154 µM), for the others: at the highest dose activation, usual class: activators; note: nearly all actives have a fitted effect of over 60% in size
#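 Nucleotide exchange by EPAC1 (100 nM) on Rap1B–BODIPY-GDP (250 nM) in the presence of 50 uM GDP is tracked fluorescently at 480/540 nm over 30 min. Signals are normalized to a 6.5 mM cAMP control.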
# USP2a block: USP2a (human) protease inhibition | USP2 core, Ub-CHOP2 coupled fluorogenic reporter, 485/531 | Potency, µM (series often up to 38.3 µM), inactives show at the highest dose activity change, negative = inhibition, usual class: inhibitors | actives 0.01% (n = 330,000);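 note: plate controls were DMSO wells for no effect and full inhibition by NEM control for full effect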
# Target sequence (O75604 whole entry, looked up): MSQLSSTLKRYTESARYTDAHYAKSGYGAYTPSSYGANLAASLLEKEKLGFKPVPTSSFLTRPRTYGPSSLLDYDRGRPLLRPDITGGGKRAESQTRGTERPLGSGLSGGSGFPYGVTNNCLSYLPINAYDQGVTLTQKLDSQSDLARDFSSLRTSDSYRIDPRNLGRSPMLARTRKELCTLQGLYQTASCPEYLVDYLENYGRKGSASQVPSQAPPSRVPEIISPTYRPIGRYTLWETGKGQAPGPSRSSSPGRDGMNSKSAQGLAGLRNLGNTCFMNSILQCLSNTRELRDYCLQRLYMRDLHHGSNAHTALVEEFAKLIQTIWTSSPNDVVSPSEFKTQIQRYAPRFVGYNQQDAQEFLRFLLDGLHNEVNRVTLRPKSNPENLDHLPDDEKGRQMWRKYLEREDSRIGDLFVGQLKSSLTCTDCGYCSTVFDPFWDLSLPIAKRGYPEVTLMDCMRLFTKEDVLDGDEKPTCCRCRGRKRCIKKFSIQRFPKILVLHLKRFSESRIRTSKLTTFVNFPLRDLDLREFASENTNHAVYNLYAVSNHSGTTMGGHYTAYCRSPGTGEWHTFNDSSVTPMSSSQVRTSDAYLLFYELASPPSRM
#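 USP2 core (10nM final) preincubated 30min RT with compound in 20mM Tris-HCl pH 8.0, 2mM CaCl2, 2mM beta-mercaptoethanol, 0.05% CHAPS; 25nM Ub-CHOP2 plus 25nM reporter substrate added, fluorescence (Ex485/Em531) read after 60min.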
# EPAC2 agonist: EPAC2 (human) agonism. actives 0.079% (n = 360,000). EPAC2 activation, biochemical qHTS; response scale: 100% = 6.5 mM cAMP response. Potency, µM (series often up to 154 µM), for inactives: top-dose activation, actives largely listed as activators; note: nearly all actives have a fitted effect of over 50% in size
#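 Nucleotide exchange monitored as fluorescence drop when BODIPY-GDP leaves Rap1B. Reaction: 100 nM EPAC2, 250 nM RAP1B-BODIPY-GDP, 50 uM GDP, room temperature, kinetic read over 30 min. Activity expressed relative to 6.5 mM cAMP.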
# EPAC2 antag: EPAC2 (human) antagonism. Q8WZA2. EPAC2 GEF exchange of Rap1B-BODIPY-GDP, fluorescence. actives 0.18% (n = 360,000). Potency, µM (highest dose often 114 µM), for inactives: at the highest dose activity, negative = inhibition, hits mostly inhibitors; note: % is set by controls: 0 for no effect and ±100 for the full control effect; nearly all actives have a fitted effect of over 45% in size
# * marks the source's active call; other numbers are inactive results; u = inconclusive; x = no result given. Calls come from the whole dose curve; as a rule, active = well fitted curve in the direction sought with a large enough effect; inconclusive = small, poorly fitted or top-dose-only effect, or another doubt; inactive = no such curve, though single readings can be large; an effect the other way counts as inactive or inconclusive. Potency is the fitted concentration of half-maximal effect.
SMILES,EPAC1 antag,USP1 inh,EPAC1 agonist,USP2a block,EPAC2 agonist,EPAC2 antag
CCN(Cc1ccccc1)C(=O)Cn1c(=O)oc2cc(S(=O)(=O)N3CCCCCC3)ccc21,x,-19.7%,x,x,x,x
CCCCn1c(NC(=O)c2ccccc2Cl)c(C#N)c2nc3ccccc3nc21,u,14.1µM*,-1.4%,2.6%,-1.8%,u
Cc1ccc(C)c(S(=O)(=O)N2CCN(C(=O)/C=C/c3ccco3)CC2)c1,u,u,1.4%,22.4µM*,6.3%,4.4%
Cc1ccc(C)c(OCCn2cc(C(=O)c3ccco3)c3ccccc32)c1,x,-10.7%,x,x,x,x
COc1cc(/C=C/c2sc3ccccc3[n+]2CCCS(=O)(=O)[O-])ccc1O,u,25.1µM*,-0.3%,0.0%,0.3%,u
CCc1ccc(NS(=O)(=O)c2c(-c3ccccc3)csc2C(=O)OC)cc1,x,-22.0%,x,x,x,x
COc1ccc(NC(=O)c2cccnc2NCCc2ccccc2)cc1,51.8%,-14.9%,56.2µM*,-4.6%,31.6µM*,-4.5%
Cc1cc(C)c2nc(C(F)(F)F)nc(N3CC(C)OC(C)C3)c2c1 (stereo not given),-9.3%,-10.1%,1.6%,x,-2.3%,10µM*
CCc1ccc(NC2=CC(=O)C(=O)c3ccccc32)cc1,-22.9%,28.2µM*,-40.0%,2.5%,-0.2%,-7.9%
O=c1[nH]nc(CNc2ccc(O)cc2)c2ccccc12,35.5µM*,u,9.6%,5.4%,0.1%,7.4%
Oc1ccc(/C=N/Nc2ncnc3nc[nH]c23)cc1,-10.6%,-26.8%,0.1%,-0.8%,-0.2%,17.8µM*
COC(=O)CC1Oc2ccc(F)cc2-n2cc(-c3ccc(C)cc3)nc21 (stereo not given),x,-15.5%,x,x,x,x
COc1ccc(/C=C2/SC(c3ccc(C)cc3)=NC2=O)cc1OC,4.1%,u,23.7%,3.5%,9.3%,10.9%
CCOc1ccccc1NC(=O)CN1C(=O)C2(SCC(=O)N2c2ccc(C)cc2)c2ccccc21 (stereo not given),x,-1.9%,x,x,x,x
CCOc1ccc(C2C(C(=O)Nc3ccccc3)=C(C)Nc3nc(-c4ccccc4Cl)nn32)cc1OC (stereo not given),x,-18.7%,x,x,x,x
COc1cccc2cc(C(=O)NCCc3c(C)[nH]c4ccc(Br)cc34)c(=O)oc12,x,-7.8%,x,x,x,x
O=C1/C(=C/C=C/c2ccco2)SC(=S)N1NS(=O)(=O)c1ccccc1,100µM*,u,5.8%,u,-1.4%,u
Cc1ccc2nc(/C(C#N)=C\c3ccc(N4CCOCC4)o3)[nH]c2c1,41.4%,25.1µM*,u,u,39.8µM*,16.7%
Cc1ccc(/C=C2\Oc3cc(OCC(=O)NN)ccc3C2=O)o1,-3.8%,-24.9%,4.1%,3.1%,-0.1%,7.5%
CCOC(=O)c1ccc(N2N=C(C)/C(=C/C=C/c3ccco3)C2=O)cc1,6.6%,-24.4%,-2.0%,-5.2%,-0.1%,3.1%
CCOc1ccc(Br)cc1C1=NN(C(C)=O)C(c2ccc([N+](=O)[O-])s2)O1 (stereo not given),-19.7%,22.4µM*,4.5%,-2.4%,17.2%,-13.3%
O=C(NCCc1ccc(Cl)cc1)c1ccc(CSCc2ccccc2Cl)o1,x,-16.8%,x,x,x,x
O=C(O)c1ccccc1NS(=O)(=O)c1ccc(NN=Cc2ccc(F)cc2)c([N+](=O)[O-])c1,50.1µM*,-11.6%,3.9%,2.4%,6.1%,-10.4%
CN(C)S(=O)(=O)c1ccc(C(=O)OCc2nnc(-c3ccccc3)o2)cc1,-5.5%,-13.1%,-1.4%,-1.0%,3.1%,-5.7%
Cc1ccc(/C=c2\sc3nc(-c4ccccc4Br)nn3c2=O)o1,-17.6%,-23.3%,-14.7%,4.0%,7.7%,15.0%
Cc1ccc(/C(C#N)=C\c2ccc(N3CCOCC3)o2)cc1,-3.2%,25.1µM*,10.6%,2.1%,u,-0.4%
C[C@@H]1CC=C[C@@H]2[C@H]1C(=O)N(Cc1ccccc1)[C@H]2c1ccccc1Br,-24.9%,-10.9%,-16.0%,-0.1%,8.5%,25.1µM*
